This is part of a sample that, as a whole, favours compounds with a hit. Of some 79,000 tested, about 15% had one in any assay. Active and inactive are the calls of the source. Rule as the data show it: active = growth inhibition above about 70%; inactive = the rest.
assay: NCI Yeast Anticancer Drug Screen. Data for the rad50 strain (AID 155);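 also: 0% = growth of vehicle-only cultures of the same strain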; conditions: S. cerevisiae rad50 strain growth inhibition; at 50.0 µM; hits give high values
Description: Growth inhibition of yeast strains with defined genetic alterations is measured as a screen for potential anti-cancer activity. Selected strains with alterations in DNA damage repair or cell cycle control were exposed to compounds and growth inhibition was measured relative to vehicle treated controls. The strain used in this assay is rad50

Row | Compound | growth inhibition
1 | Cc1nnc(SCC2=C(C(=O)O)N3C(=O)C(NC(=O)Cn4cnnn4)C3SC2)s1 (stereo not given) | 41.8% (inactive)
2 | CCCCCCCCCCCCCCCCOc1ccc(C)cc1 | -14.3% (inactive)
3 | CC(=O)NS(=O)(=O)c1ccc2sc(C)nc2c1 | -32% (inactive)
4 | C/C(=C\COc1cc(O)c2c(c1)C(=O)c1cc(C)cc(O)c1C2=O)CCC1OC1(C)C (stereo not given) | 16.7% (inactive)
5 | CCOc1ccc(N=c2ssc(SC)c2-c2ccccc2)cc1 | 3.4% (inactive)
6 | CC(C)c1nc(-c2ccccc2)c(-c2ccccc2)[nH]1 | 43.2% (inactive)
7 | Cc1ccc(Cl)cc1NCN1C(=O)c2ccccc2C1=O | 1.35% (inactive)
8 | O=C1c2ccccc2C(=O)N1/N=C/c1cc(Cl)cc(Cl)c1O | 0.95% (inactive)
9 | C1CCCCNCCC1 | -22.8% (inactive)
10 | OCc1ccccn1 | -10.7% (inactive)
11 | CCN(CC#N)c1ccc(Nc2cc(Cl)ccc2Cl)cc1 | 8.75% (inactive)
12 | Cc1cc(Cl)ccc1NCN1C(=O)c2ccccc2C1=O | -6.8% (inactive)
13 | N#CC1(C#N)C2CCCCC23OC(=N)C1(C#N)C(c1ccco1)O3 (stereo not given) | 15.8% (inactive)
14 | Nc1ccccc1SC1CC(=O)N(c2ccccc2Cl)C1=O (stereo not given) | -18.4% (inactive)
15 | CCCCCCC(=O)CCCC(C)CCCC(C)C (stereo not given) | -13.5% (inactive)
16 | CCOC(=O)c1cc(C)nc2c1c(=O)n(-c1ccccc1)c(=O)n2CCCCN1CCN(c2ncccn2)CC1 | 9.75% (inactive)
17 | ClCCCC1(CCCCl)OCCO1 | -21.3% (inactive)
18 | CCC1OC2(C)CC(C#N)(C#N)C1(C#N)C(=N)O2 (stereo not given) | 0.6% (inactive)
19 | C[n+]1ccc(/C=C\c2ccc3c(c2)OCO3)cc1 | -1.4% (inactive)
20 | c1ccc(-c2nc3ccc4ccccc4c3nc2-c2ccccc2)cc1 | -8.85% (inactive)

Row | Compound | growth inhibition
21 | COc1cc(-c2nc(SC)nc3c2CCc2ccccc2-3)cc(OC)c1OC | -6% (inactive)
22 | O=Cc1ccc2c(c1Cl)C(=O)c1ccccc1C2=O | 51% (inactive)
23 | COc1cc(/C=N\NC(=O)OC(C)(C)C)cc(OC)c1OC | 6.25% (inactive)
24 | Cc1ccc(NCN2C(=O)c3ccccc3C2=O)cc1Cl | 20.1% (inactive)
25 | COC(CN(C)CC(OC)OC)OC | -8.75% (inactive)
26 | C=C1CC2(C)CCC(OC(=O)C3(C)OC3C)C(C)(OC(C)=O)C2CC1=C(C)C (stereo not given) | 7.7% (inactive)
27 | CCCCOc1cc(C(=O)NCCN(CC)CC)c2ccccc2n1 | -2.1% (inactive)
28 | CCC(=O)CC1CCCC(CC(=O)CC)N1C (stereo not given) | -4.6% (inactive)
29 | COc1ccc(-c2cc(=O)c3ccc(O)cc3o2)cc1 | 7.55% (inactive)
30 | CCC(=O)C(CC)c1cccc(OC)c1 (stereo not given) | 16.6% (inactive)
31 | COC(=O)c1ccc(NC(=O)O/N=C(\Cl)C(C)C)cc1 | -21.6% (inactive)
32 | CCCCCCCCOC(=O)C(=O)C(C#N)c1ccccc1 (stereo not given) | 6.95% (inactive)
33 | O=C(O)COc1cc(-c2ccccc2F)nc2cc3c(cc12)OCO3 | 34.1% (inactive)
34 | N#C/C(=C/c1c(O)ccc2ccccc12)C(N)=O | 33.7% (inactive)
35 | NC(=S)N/N=C/c1cc([N+](=O)[O-])ccc1Cl | 10.8% (inactive)
36 | O=C(O)c1cc(N=Nc2ccccc2)ccc1O | -19.1% (inactive)
37 | CC(=O)C1=CCC2C3CC(C)=C4CC(O)CCC4(C)C3CCC12C (stereo not given) | 24.9% (inactive)
38 | O[C@H]1[C@H](O)[C@@H](Cn2nnc(-c3ccccc3)c2-c2ccccc2)OCO[C@@H]1Cn1nnc(-c2ccccc2)c1-c1ccccc1 | 53.3% (inactive)
39 | C[N+](C)(C)CN1C(=O)c2ccccc2C1=O | -11.9% (inactive)
40 | NC(N)=Nc1ccc(CC(N)C(=O)O)cc1 (stereo not given) | -0.5% (inactive)
